The structures appear in SMILES notation. Screen size: about 650,000 compounds; about 5,900 (0.91%) were called active. For the sample, actives were picked, then their nearest neighbours and some compounds at random. A number with no mark means an inactive call. Cut-off read from the data, not from the text of the source: active = inhibition above about 50%; inactive = the rest.

In the assay the target is Microphthalmia-associated transcription factor (Homo sapiens) (UniProt O75030). In words: MITF inhibitors, primary screen, biochemical, AlphaScreen, human (AID 1259374).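 Note: 0% = vehicle wells with protein.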 To be noted: AlphaScreen MITF homodimerization, bead proximity signal; at 2.6 µM; stronger effect = higher value. (Bead proximity is the source of the signal in Alpha formats.)
Sequence of Microphthalmia-associated transcription factor (Homo sapiens) (O75030 whole entry, looked up): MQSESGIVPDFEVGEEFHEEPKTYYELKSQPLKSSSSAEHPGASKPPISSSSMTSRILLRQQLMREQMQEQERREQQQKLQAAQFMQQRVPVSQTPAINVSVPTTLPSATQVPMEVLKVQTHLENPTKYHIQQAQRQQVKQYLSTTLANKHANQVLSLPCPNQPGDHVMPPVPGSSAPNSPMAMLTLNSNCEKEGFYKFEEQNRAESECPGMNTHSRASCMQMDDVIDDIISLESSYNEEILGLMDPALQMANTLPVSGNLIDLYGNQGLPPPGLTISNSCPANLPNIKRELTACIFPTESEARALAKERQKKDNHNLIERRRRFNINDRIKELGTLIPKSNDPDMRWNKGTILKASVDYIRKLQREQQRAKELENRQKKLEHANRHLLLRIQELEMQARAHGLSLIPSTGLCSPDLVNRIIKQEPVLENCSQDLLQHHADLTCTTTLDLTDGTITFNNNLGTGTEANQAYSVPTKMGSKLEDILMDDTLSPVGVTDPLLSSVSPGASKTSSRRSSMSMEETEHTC
A word on the inhibition: it is the change of the read-out against control, counted positive when it falls. For the compound `Fc1ccc(CN2CCN(C3CCCC3)CC2)cc1`, the inhibition is 57.1% (active). Regarding `CC(C)c1ccc(NC(=O)CSc2nnc(CNC(=O)c3ccccc3)n2C)cc1`, the inhibition is 14%. Take `CCOC(=O)c1sc(NC(=O)c2ccc(S(=O)(=O)N3CCc4ccccc43)cc2)nc1-c1ccccc1`: the inhibition was 15.2%.

On to `CCOC(=O)C1=C(C)N=c2s/c(=C\c3c[nH]c4ccccc34)c(=O)n2C1c1ccc(OC)c2ccccc12` (stereo unspecified), for which the inhibition is 12.2%. For `Cc1[nH]c(=O)[nH]c(=O)c1S(=O)(=O)N1CCC(Cc2ccccc2)CC1` the value was -4.65%; for `CS(=O)(=O)N1CCC(c2nc3c(nnn3Cc3cccc(Cl)c3)c(=O)[nH]2)CC1`, 9.95%; for `CC(=O)c1cccc(N2C(=O)c3ccc([N+](=O)[O-])cc3C2=O)c1`, 4.17%. As for `CCNC(=S)NNC(=O)c1cccc(S(=O)(=O)Nc2ccc(C)cc2C)c1`, the inhibition is 6.71%. For the compound `CC(=O)Nc1ccc(C(=O)N/N=C/c2cccc(C)n2)cc1`, the inhibition was 9.97%. In the case of `COc1ccc(CN2CCC(C(N)=O)CC2)cc1OC`, the inhibition was 1.23%.

Take `COc1ccc(-c2nnn(CC(=O)NCc3ccc(C)cc3)n2)cc1OC`: the inhibition is 16.6%. As to `OCC1CCN(C2CCCN(Cc3cccc(-c4ccco4)c3)C2)CC1` (stereo unspecified), the inhibition is 3.07%. For `O=C(O)c1cccc(-n2[nH]c(-c3ccccc3)cc2=O)c1` the value was 7.2%. As for `CCCS(=O)(=O)N1CCN(Cc2cccc(Cl)c2)CC1`, the inhibition is 54.8% (active). For the compound `O=C(c1ccc(C(=O)N2CCN(Cc3ccccc3)CC2)cc1)N1CCN(Cc2ccccc2)CC1`, the inhibition is 6.34%. Turning to `O=C(Nc1cc(Cl)ccc1Cl)c1cc(C2CC2)on1`, the inhibition is -4.67%. Turning to `Cc1ccc(-c2n[nH]c(CNC(=O)c3cnccn3)n2)cc1`, the inhibition is 1.68%.

Consider `COC(=O)Cn1cc(-c2ccc([N+](=O)[O-])cc2)nc1SCC(=O)NC(C)(C)C`, for which the inhibition was -1.03%. On to `CCOC(=O)COc1cccc2c1CCN(Cc1ccccc1)C2=O`, for which the inhibition is -3.19%. For the compound `O=C(Nc1cccc(-c2nc3cccnc3s2)c1)C(F)(F)F`, the inhibition was -3.61%. In the case of `COc1ccc(C(=O)N2CCCCO2)cc1OC1CCN(C(C)=O)CC1`, the inhibition was 2.51%. With `Cc1ccc(OCCCNCCN)c(Br)c1`, the inhibition was 5.41%.

On to `COCCCn1c(SCC(=O)NC2CCCCC2)nnc1-c1ccccc1`, for which the inhibition is 8.3%. Turning to `O=C1NC(=S)N(c2ccccc2)C(=O)/C1=C/c1ccc(I)o1`, the inhibition is 59.5% (active).

Consider `COc1cc(CN2CCN(Cc3cccnc3)CC2)cc(OC)c1OC`, for which the inhibition is 80.7% (active). For `CN1CCN(CCOCCOc2ccc3c(c2)CCC3)CC1`, the inhibition was 11.3%. Turning to `CC(=O)NS(=O)(=O)c1ccc(-c2ccc(/C=C3/C(=O)N(CCCO)C(=O)C(C#N)=C3C)o2)cc1`, the inhibition is 3.37%. Regarding `COc1ccccc1CN1CCN(c2ccccn2)CC1`, the inhibition is 45.1%.

On to `COCCCNC(=O)Nc1ccc(Cl)c(Cl)c1`, for which the inhibition is 9.41%. Consider `O=C(NN1C(=O)c2ccccc2C1=O)c1cccc(F)c1`, for which the inhibition is 69.1% (active).

With `COc1ccc(C(=O)Oc2ccc3c(C(F)(F)F)cc(=O)oc3c2C)cc1OC`, the inhibition was 6.47%. Regarding `O=C(O)CCCCC1SCC2NC(=O)NC21O` (stereo unspecified), the inhibition was 115% (active). With `Cc1ccc(C(C)C)c(OCCCn2ccnc2)c1`, the inhibition was 9.69%. In the case of `C[C@@H]1CN(Cc2nnnn2CC(=O)N2CCc3ccccc3C2)C[C@H](C)O1`, the inhibition is 12.1%. In the case of `O=C(c1cnn2c(C(F)(F)F)cc(-c3ccco3)nc12)N1CCN(C(c2ccccc2)c2ccccc2)CC1`, the inhibition is -6.87%. `O=C1c2ccccc2C(O)N1Cc1ccccc1` (stereo unspecified): the inhibition was 3.72%.

As to `COc1ccc(C2CC(C(F)(F)F)n3nc(C(=O)Nc4cccc(C)c4)cc3N2)cc1OC` (stereo unspecified), the inhibition is -3.27%.

Take `COc1cc(CN2CCN(Cc3ccccc3Cl)CC2)cc(OC)c1OC`: the inhibition is 74.9% (active).

With `O=C(CN(Cc1ccccc1)S(=O)(=O)c1ccc(F)cc1)NCCc1ccccc1`, the inhibition was -7.64%.

With `COc1ccccc1NC(=O)N1CCC(CO)(Cc2ccccc2Cl)CC1`, the inhibition is -1.19%. Regarding `Cc1ccc(OCCCCNC(C)(C)C)cc1C`, the inhibition was 1.35%. With `Cc1ccc(C2=NN3C(=N)/C(=C/c4ccc(-c5ccc(C(=O)O)cc5)o4)C(=O)N=C3S2)cc1`, the inhibition was 3.4%.

With `Cc1ccc(NC(=O)Cn2c(=O)[nH]n(-c3ccccc3)c2=O)cc1C`, the inhibition was -10.5%. For the compound `CSc1ccc(CN2CCN(C(=O)c3cccc(F)c3)CC2)cc1`, the inhibition is 34.1%. Take `Cc1ccc(Cl)c(OCCCCN2CCNCC2)c1`: the inhibition was 41.9%. For `CC1=C(C(=O)OCC(C)C)C(c2cccc(OCc3ccccc3)c2)C2=C(CCCC2=O)N1` (stereo unspecified) the value was 0.37%. With `COC(=O)C1(C)NC(c2ccc(C)cc2)C2C(=O)N(c3ccc(F)cc3)C(=O)C21` (stereo unspecified) the figure was 77.9% (active); with `Cc1csc(-c2cnc3ccc(NCCc4cccnc4)nn23)c1`, -21.5%; with `Nc1c(C(=O)Nc2ccccc2)nnn1Cc1ccc(F)cc1`, 3.54%.

Regarding `CCOC(=O)c1c(NC(=O)c2ccccc2Br)sc2c1CC(C)(C)NC2(C)C`, the inhibition is 3.37%. On to `COc1cc(CN2CCCN(C)CC2)c([N+](=O)[O-])cc1OC`, for which the inhibition is 14.7%. On to `COc1ccc(NC2c3cccc4cccc(c34)C2NS(=O)(=O)c2ccccc2)cc1` (stereo unspecified), for which the inhibition was 23.3%. As for `CCCCNC(=S)N/N=C/c1ccccc1OCC(=O)O`, the inhibition is -2.56%.

Consider `COCCNC(=O)c1ccc(-c2cccc(OC)c2)nc1NCC1CC1`, for which the inhibition was -12.1%. Regarding `Clc1cccc(CN2CCN(C3CCCC3)CC2)c1`, the inhibition was 67.8% (active).

Consider `CSc1ncc(/C=C2/C(=O)NC(=O)N(c3ccccc3)C2=O)cn1`, for which the inhibition is 0.31%. For the compound `Cc1ccc(C)c(-n2c(SCCN3CCOCC3)nnc2-c2cccnc2)c1`, the inhibition is -3.61%.

Turning to `O=C(NCc1ccccc1)N1CCN(c2ccc(-c3ccncc3)nn2)CC1`, the inhibition is -7.08%. For `O=C(CNCc1cccnc1)Nc1ccc(C(=O)N2CCCCC2)cc1` the value was 93.3% (active). Consider `Cc1cc(NC(=O)/C=C/C(=O)N(CC(=O)NC2CCCC2)c2ccc(F)cc2)no1`, for which the inhibition is 75% (active). Turning to `Cc1ccc(N2C(=O)c3ccc(C(=O)NN4C(=O)c5ccccc5C4=O)cc3C2=O)cc1C`, the inhibition was 9.89%.

Regarding `CCOc1ccc(OCCCCNCCO)cc1`, the inhibition was 63.6% (active).

Turning to `Cc1ccc(C)c(NC(=O)CN(Cc2ccccc2)S(=O)(=O)c2ccc(Br)cc2)c1`, the inhibition was -9.84%. For the compound `CCCCC(=O)Nc1nc(-c2ccc(I)cc2)cs1`, the inhibition was -1.42%. Turning to `COc1ccc(C(=O)N/N=C/c2ccc(O)c3ncccc23)cc1`, the inhibition is 100% (active).

`COc1cc(-c2cc(C(N)=O)on2)ccc1O`: the inhibition is 3.55%. Regarding `COc1ccc(CNc2ccc3ncc(-c4cccc(O)c4)n3n2)cc1`, the inhibition is -19%.

Take `Cc1ccc(S(=O)(=O)N(CCC(=O)NCC2CCCO2)Cc2c(Cl)cccc2Cl)cc1` (stereo unspecified): the inhibition was -0.49%. In the case of `Cc1ccc(C(c2cc(Cl)c3cccnc3c2O)N2CCN(c3ccccn3)CC2)cc1` (stereo unspecified), the inhibition was -1.76%. With `Cc1cccnc1NC(=O)CSc1nnc(COc2ccc(C(C)C)cc2)n1C` the figure was 53.7% (active). With `O=C(Cn1c(=O)n(Cc2ccc3c(c2)OCO3)c(=O)c2ncccc21)N1CCc2ccccc21` the figure was 3.95%; with `NCC1CCN(Cc2ccccc2Cl)CC1`, 21.9%; with `CCCCC(=O)N1CCN(c2ccccc2OCC)CC1`, -2.97%. With `CN(C)CCCNC(=O)C(=O)Nc1ccccc1F` the figure was -6.25%; with `COCCN1Cc2cccc(C(=O)Nc3cccc(F)c3)c2C1=O`, -5.68%; with `CCCCNC(=O)/C(=C/c1ccco1)NC(=O)c1ccccc1`, 5.66%. Regarding `N#Cc1nc(COc2cccc(Cl)c2)oc1NCCCn1ccnc1`, the inhibition is 62.2% (active). Regarding `Cc1ccc(C(=O)N/N=C\c2ccc(-c3ccc(Br)cc3)o2)cn1`, the inhibition is 8.68%. For `O=C(c1ccccc1)c1cccc(NC(=O)C2CCCCC2)c1`, the inhibition is -1.02%. In the case of `COc1ccc(Cn2c(CCC(=O)Nc3cccc(SC)c3)nc3cccnc32)cc1`, the inhibition is -3.6%. Regarding `O=C(Cc1cccs1)N/N=C\C=C\c1ccco1`, the inhibition is 64.5% (active). In the case of `Oc1c(C(c2ccccc2Cl)N2CCOCC2)sc2nc(-c3ccco3)nn12` (stereo unspecified), the inhibition is 11.9%. Consider `Cc1cn2c(=O)c(C(=O)Nc3ccc(Br)c(C)c3)cnc2s1`, for which the inhibition is 3.85%.

For the compound `CC1(C(=O)O)NC(c2cc(Cl)cc(Cl)c2O)C2C(=O)N(c3ccccc3)C(=O)C21` (stereo unspecified), the inhibition was -2.7%.

For the compound `O=C(O)CCC(=O)Nc1ccc([N+](=O)[O-])cc1`, the inhibition was -7.16%.

As for `Cc1ccccc1CC1(C2CCN(C(=O)C(C)C)CC2)NC(=O)N(CCCN(C)C)C1=O` (stereo unspecified), the inhibition was 4.98%. In the case of `CCCCNC(=O)c1ccc(-n2nnc3ccccc3c2=O)cc1`, the inhibition is 5.61%. Take `Cc1cc(Cl)c(OCCN2CCOCC2)c(Br)c1`: the inhibition is 33.1%. On to `O=C1NC(=S)N(c2ccccc2)C(=O)/C1=C/c1ccc(N2CCCC2)o1`, for which the inhibition was 1.33%.

On to `CCCCOC(=O)c1ccc(NC(=O)C2C3C=CC(O3)C2C(=O)O)cc1` (stereo unspecified), for which the inhibition is -9.29%. Regarding `COc1cc(CNCc2ccc3c(c2)OCO3)c([N+](=O)[O-])cc1OC`, the inhibition was 6.83%. For `CCS(=O)(=O)N1CCC(c2nnc(C3CC3)s2)CC1`, the inhibition was 1.6%.

Consider `Cc1cccc(N2C(=O)NC(=O)/C(=C\c3ccc(C)o3)C2=O)c1`, for which the inhibition is 2.19%. With `CC1CCCC(N2CCN(Cc3ccccc3Cl)CC2)C1` (stereo unspecified) the figure was 63.2% (active); with `Cc1ccc(C)c(NCN2C(=O)CSC2=O)c1`, 17.9%; with `O=C(c1cccnc1N1CCC(Cc2ccccc2)CC1)N1CCCCC1`, 11.1%.

For the origin of these results see PubChem BioAssay AID1259374 (The Scripps Research Institute Molecular Screening Center, 2018).
